Results on eight molecules are retold here after PubChem BioAssay (NCATS).

“And” between values parts separate entries of the source, which are not always exact repeats. Equal entries are not always repeated. Records with an inconclusive call do not appear. The source made the active and inactive calls. Unless noted, calls follow the shape of the dose curve; as a rule, active = well fitted curve in the direction sought with a large enough effect; inconclusive = small, poorly fitted or top-dose-only effect, or another doubt; inactive = no such curve, though single readings can be large; an effect the other way counts as inactive or inconclusive. Where only a bound is given, the exact number is not on record here.

For assay [1], the target named is Nuclear receptor subfamily 1 group I member 3 (Homo sapiens) (UniProt Q14994). As to the kind of experiment: Primary qHTS for agonist of constitutive androstane receptor (CAR) against the NCATS DSHEA and TCM libraries (AID 1794839). Also: potency is read from the fitted curve at half-maximal effect.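 As to activation: HepG2 cells expressing human CAR with a CYP2B6 reporter plus PK11195 antagonist; 0% is about no effect.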 Particulars: CAR agonist reporter cells, qHTS luminescence; Potency: CAR antagonist co-added at 0.75 µM unless noted; series mostly up to 40 µM. An outline of the steps:
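Luminescence from ONE-Glo luciferase was the agonist read-out in HepG2-CYP2B6-hCAR cells exposed 24 h to test substances. Wells also held the CAR antagonist PK11195 at 0.75 µM final. Viability was by CellTiter-Fluor fluorescence.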

For assay [2], the target named is Cytochrome P450 3A4 (Homo sapiens) (UniProt P08684). Description: qHTS for inhibitors of CYP3A4 against the NCATS DSHEA and TCM libraries (AID 1919971). Also: potency is read from the fitted curve at half-maximal effect. Particulars: recombinant CYP3A4 enzyme activity, luminescence qHTS; series mostly up to 34.1 µM. An outline of the steps: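 Substances were tested against enzyme with a pro-luciferin substrate; minus-enzyme wells served as background. After NADPH-initiated oxidation (30-45 min, RT), light was generated with P450-Glo reagent.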
Cytochrome P450 3A4 (Homo sapiens), sequence (P08684 whole entry, looked up): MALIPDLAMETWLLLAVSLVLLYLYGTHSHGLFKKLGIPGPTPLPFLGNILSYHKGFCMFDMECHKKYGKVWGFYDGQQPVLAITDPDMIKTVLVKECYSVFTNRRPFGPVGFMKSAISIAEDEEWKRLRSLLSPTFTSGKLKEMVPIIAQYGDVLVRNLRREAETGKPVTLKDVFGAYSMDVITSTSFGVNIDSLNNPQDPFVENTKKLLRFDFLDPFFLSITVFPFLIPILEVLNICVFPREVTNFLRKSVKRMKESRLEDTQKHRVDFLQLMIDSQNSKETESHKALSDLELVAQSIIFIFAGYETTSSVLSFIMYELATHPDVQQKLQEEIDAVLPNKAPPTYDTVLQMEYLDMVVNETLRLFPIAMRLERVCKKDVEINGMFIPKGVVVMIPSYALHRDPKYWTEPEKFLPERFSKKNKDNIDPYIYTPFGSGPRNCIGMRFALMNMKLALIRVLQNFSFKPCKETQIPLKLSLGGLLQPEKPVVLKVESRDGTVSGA
For orientation: In qHTS, concentration-response curves come from the screen itself.

A short description of assay [3]: Cell Viability - SK-N-SH (AID 435; calls by dose curve;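 also: potency is read from the fitted curve at half-maximal effect; compound exposure lasted 40 h at 37 °C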). The settings on record: SK-N-SH neuroblastoma cell viability qHTS. An outline of the steps: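 CellTiter-Glo ATP luminescence, 20 min RT read; cells pre-plated 5 hr, compound 40 hr at 37 °C, 1500 cells/well, complete medium. Normalized DMSO = 0, 100 uM tamoxifen = 100% inhibition; Hill-fit AC50.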
Assay [4] is described as follows: Cellular Toxicity (caspase-3) N2a (AID 665).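 Also: compound exposure lasted 16 h at 37 °C before readout.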 The settings on record: N2a cells, luminescence, normalized: DMSO 0%, 10 µM staurosporine 100%; at 92.2 µM (top of the series). The method in brief: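 Luminescent Caspase-Glo 3/7 readout in N2a mouse neuroblastoma cells after 16 h compound exposure at 37 °C. Signal scaled to DMSO (basal) and 10 uM staurosporine (100%). Concentration-response fitted with Hill equation for AC50.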

In assay [5] the target is Cytochrome P450 3A4 (Homo sapiens) (UniProt P08684). Description: qHTS Assay for Inhibitors and Substrates of Cytochrome P450 3A4 (AID 884). Also: nearly all actives have a fitted effect of over 50% in size. Also: potency is read from the fitted curve at half-maximal effect. Particulars: recombinant CYP3A4, Luciferin-PPXE luminescence; series mostly up to 57.1 µM. An outline of the steps: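 Luminescent readout of luciferin produced by CYP3A4 (20 nM) dealkylation of Luciferin-PPXE, 25 uM (its KM). NADPH-driven reaction ran 60 min at RT after 10 min compound preincubation; data scaled to 57 uM ketoconazole as 100% inhibition.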

Assay [6] is described as follows: Cell Viability - LYMP2-005 (AID 967).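 Also: plate controls were DMSO only for no effect and 92 µM tetraoctylammonium bromide control for full effect.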 Particulars: LYMP2-005 lymphoblastoid cell viability; series mostly up to 92.2 µM. The method in brief: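 Steps: seed 2500 LYMP2-005 cells/well, incubate 5 h at 37 C, add compound, incubate 24 h at 37 C, add CellTiter-Glo, wait 30 min at RT, read luminescence. Concentration-response data fitted to Hill equation for AC50.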
Assay [7] in a line: Cell Viability - LYMP2-022 (AID 987).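 Also: 0% = DMSO alone and full effect = tetraoctylammonium bromide at 92 µM; nearly all actives have a fitted effect of over 55% in size.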 Particulars: LYMP2-022 lymphoblastoid cell viability; series mostly up to 92.2 µM. The method in brief:
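Luminescent ATP read-out (CellTiter-Glo, 30 min, RT) after 24 hr, 37 C compound exposure of 2500 human lymphoblastoid cells/well in complete medium. Cytotoxicity taken as concentration-dependent ATP loss; AC50 from standard Hill equation.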

The nature of assay [8]: Cell Viability - LYMP2-024 (AID 988).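 Also: plate controls were DMSO only for no effect and 92 µM tetraoctylammonium bromide for full effect; nearly all actives have a fitted effect of over 60% in size.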 Particulars: LYMP2-024 lymphoblastoid cell viability; series mostly up to 92.2 µM. An outline of the steps: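 ATP-based luminescence (CellTiter-Glo, 30 min RT) after 24 h compound exposure at 37 C of 2500 lymphoblastoid cells/well; decrease in ATP taken as cytotoxicity. qHTS concentration-response fitted to standard Hill equation for AC50.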

Assay [9] can be described thus: Cell Viability - LYMP2-026 (AID 989). Also: % is scaled to controls: 0 for no effect and ±100 for the full control effect; nearly all actives have a fitted effect of over 50% in size. The settings on record: LYMP2-026 lymphoblastoid cell viability, qHTS; series mostly up to 92.2 µM. The method in brief: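 qHTS cytotoxicity: 2500 cells/well, 5 hr 37 C, compound 24 hr 37 C, CellTiter-Glo 30 min RT, luminescence. Tetraoctylammonium bromide positive control. AC50 via standard Hill fit.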
The target in assay [10] is Glucocorticoid receptor (Homo sapiens) (UniProt P04150). Description: qHTS assay for small molecule agonists of glucocorticoid receptor signaling (AID 588532; active = well fitted curve in the direction sought with a large enough effect in the signal ratio, with a control signal flat; the % refers to the signal ratio;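 also: 100% = dexamethasone at 0.1 µM and 0% = DMSO only wells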). Particulars: HeLa MMTV-bla, beta-lactamase ratio, agonist, 18 h; stronger effect = higher value; percent of dexamethasone control, DMSO zero. An outline of the steps:
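HeLa GRE-bla reporter cells; 18 h compound exposure at 37 C; 2 h CCF4 loading at room temperature; fluorescence at 460 and 530 nm; EC50 by Hill equation.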

The nature of assay [11]: qHTS assay for small molecule activators of the p53 signaling pathway (AID 651743; active = well fitted activation curve with a large enough effect in the signal ratio, not every such curve was filed as active; the % refers to the signal ratio; also: % of control where 0% means no effect). Particulars: HCT-116 p53RE-bla, beta-lactamase FRET ratio, 16 h; activation: stronger effect = higher value. The method in brief:
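Reporter: beta-lactamase driven by p53 response elements, stably integrated in HCT-116 cells. Cells seeded at 4,000/well, 5 h preincubation, compound (DMSO) 16 h at 37 C; B/G FRET substrate 2 h RT; fluorescence intensity read.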

The nature of assay [12]: Cell Viability - NIH 3T3 (AID 541).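 Also: cells exposed to compound for 40 hours; plate controls were DMSO alone for no effect and tamoxifen positive control for full effect; nearly all actives have a fitted effect of over 25% in size.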 The settings on record: NIH 3T3 cell viability, qHTS; activity change, negative = cytotoxicity: at 92.2 µM (top of the series). An outline of the steps: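 qHTS format; 40 hr compound exposure, 37 °C; CellTiter-Glo luminescence (cellular ATP) read-out after 20 min at RT. Decrease in ATP = cytotoxicity; AC50 from standard Hill fit.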
The target of assay [13] is Estrogen receptor (Homo sapiens) (UniProt P03372). Description: qHTS assay for small molecule antagonists of estrogen receptor alpha signaling (AID 588513; active = well fitted curve in the direction sought with a large enough effect in the signal ratio, with a control signal flat, not every such curve was filed as active; the % refers to the signal ratio; also: % is scaled to controls: 0 for no effect and ±100 for the full control effect). Particulars: ER-alpha-UAS-bla HEK293, beta-lactamase ratio, antagonist mode; series mostly up to 76.9 µM. An outline of the steps: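 Beta-lactamase reporter, antagonist mode, HEK 293 GripTite cells; 0.5nM E2 stimulus, 18 h, 37 C; CCF4 dye 2 h RT; fluorescence. IC50 and efficacy from Hill fits, normalized to E2 and DMSO.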
Estrogen receptor (Homo sapiens), sequence (P03372 whole entry, looked up): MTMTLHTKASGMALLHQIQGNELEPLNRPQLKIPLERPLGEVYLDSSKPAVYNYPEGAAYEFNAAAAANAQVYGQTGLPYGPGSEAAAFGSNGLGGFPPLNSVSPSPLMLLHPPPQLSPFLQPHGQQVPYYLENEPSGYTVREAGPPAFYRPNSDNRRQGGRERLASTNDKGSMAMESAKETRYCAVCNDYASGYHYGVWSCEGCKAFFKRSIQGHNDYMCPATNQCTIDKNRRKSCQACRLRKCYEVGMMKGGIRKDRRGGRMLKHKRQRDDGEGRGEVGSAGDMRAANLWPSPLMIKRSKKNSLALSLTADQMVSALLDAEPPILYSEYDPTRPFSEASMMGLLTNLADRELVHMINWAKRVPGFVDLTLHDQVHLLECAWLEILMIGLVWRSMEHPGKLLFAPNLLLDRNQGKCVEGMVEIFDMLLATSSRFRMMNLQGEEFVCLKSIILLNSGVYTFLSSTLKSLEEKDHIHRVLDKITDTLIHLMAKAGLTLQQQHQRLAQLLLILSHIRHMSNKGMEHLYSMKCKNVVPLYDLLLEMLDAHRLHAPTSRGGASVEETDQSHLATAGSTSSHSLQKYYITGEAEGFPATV

For assay [14] the target is unchanged. Description: qHTS assay for small molecule agonists of estrogen receptor alpha signaling (AID 588514; calls by dose curve; also: nearly all actives have a fitted effect of over 70% in size; also: potency is read from the fitted curve at half-maximal effect;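 as to activation: 0% = vehicle only and 100% = reference agonist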). The settings on record: ER-alpha-UAS-bla HEK293, beta-lactamase ratio, 18 h; series mostly up to 76.8 µM. The method in brief:
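Read-out: CCF4 fluorescence from a beta-lactamase reporter in ER-alpha-UAS-bla HEK 293 cells after 18 hrs of compound exposure at 37 C. Normalized to 20 nM 17-beta-estradiol (100%) and DMSO (0%).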

Assay [15] can be described thus: qHTS assay for small molecule agonists of retinoid X receptor alpha signaling (AID 588544; calls by dose curve;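 as to activation: 0% = DMSO basal wells and 100% = reference agonist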). The settings on record: HEK293T RXRa-UAS-bla, beta-lactamase reporter, 18 h; 530 nm emission.
The target in assay [16] is Retinoic acid receptor RXR-alpha (Homo sapiens) (UniProt P19793). The description is as above. The settings on record: HEK293T RXRa-UAS-bla, beta-lactamase reporter, 18 h; series mostly up to 76.7 µM.
Retinoic acid receptor RXR-alpha (Homo sapiens), sequence (P19793 whole entry, looked up): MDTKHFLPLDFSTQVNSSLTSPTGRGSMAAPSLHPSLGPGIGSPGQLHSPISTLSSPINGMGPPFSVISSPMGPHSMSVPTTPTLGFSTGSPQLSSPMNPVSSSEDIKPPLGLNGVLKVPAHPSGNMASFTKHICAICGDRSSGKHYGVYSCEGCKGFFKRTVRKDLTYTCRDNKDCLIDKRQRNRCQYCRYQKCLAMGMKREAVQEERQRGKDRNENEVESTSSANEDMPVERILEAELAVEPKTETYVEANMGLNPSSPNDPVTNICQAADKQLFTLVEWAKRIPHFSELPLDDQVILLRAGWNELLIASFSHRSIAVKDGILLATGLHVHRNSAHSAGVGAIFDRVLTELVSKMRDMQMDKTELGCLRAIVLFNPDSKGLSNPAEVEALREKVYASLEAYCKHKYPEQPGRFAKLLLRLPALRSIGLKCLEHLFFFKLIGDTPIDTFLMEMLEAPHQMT
For assay [17], the target named is Tumor necrosis factor (Homo sapiens) (UniProt P01375). Description: qHTS assay to identify small molecules that stimulate Tumor Necrosis Factor-alpha (TNF-alpha) secretion (AID 651757; active = well fitted curve in the direction sought with a large enough effect in the signal ratio; the % refers to the signal ratio; also: 0% is about no effect). Particulars: Human cells, HTRF 665/615 ratio; series mostly up to 92.2 µM. The method in brief: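 THP-1 cells, 3000/well; compound 17 hrs, 37 C; add cryptate/XL665 anti-TNF-alpha antibody pair; 3 hr RT; TR-FRET (HTRF) read of secreted TNF-alpha. Quantitative HTS format.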
Tumor necrosis factor (Homo sapiens), sequence (P01375 whole entry, looked up): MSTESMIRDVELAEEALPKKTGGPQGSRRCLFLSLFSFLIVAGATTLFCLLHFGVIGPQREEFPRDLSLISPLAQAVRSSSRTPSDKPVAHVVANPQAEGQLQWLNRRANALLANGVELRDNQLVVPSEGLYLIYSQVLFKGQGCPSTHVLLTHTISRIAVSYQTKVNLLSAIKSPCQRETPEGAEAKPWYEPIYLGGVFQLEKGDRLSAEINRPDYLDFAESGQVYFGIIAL

Nuclear receptor subfamily 1 group I member 3 (Homo sapiens), sequence (Q14994 whole entry, looked up): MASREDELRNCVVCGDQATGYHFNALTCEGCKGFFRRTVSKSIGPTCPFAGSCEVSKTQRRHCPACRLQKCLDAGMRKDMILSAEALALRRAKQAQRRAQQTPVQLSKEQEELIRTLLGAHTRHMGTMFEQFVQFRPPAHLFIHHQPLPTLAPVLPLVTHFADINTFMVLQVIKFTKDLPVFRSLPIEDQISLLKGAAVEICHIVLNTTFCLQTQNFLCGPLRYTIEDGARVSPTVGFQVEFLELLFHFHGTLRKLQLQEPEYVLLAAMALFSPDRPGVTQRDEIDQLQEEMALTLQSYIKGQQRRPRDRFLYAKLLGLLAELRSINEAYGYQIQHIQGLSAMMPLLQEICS
Glucocorticoid receptor (Homo sapiens), sequence (P04150 whole entry, looked up): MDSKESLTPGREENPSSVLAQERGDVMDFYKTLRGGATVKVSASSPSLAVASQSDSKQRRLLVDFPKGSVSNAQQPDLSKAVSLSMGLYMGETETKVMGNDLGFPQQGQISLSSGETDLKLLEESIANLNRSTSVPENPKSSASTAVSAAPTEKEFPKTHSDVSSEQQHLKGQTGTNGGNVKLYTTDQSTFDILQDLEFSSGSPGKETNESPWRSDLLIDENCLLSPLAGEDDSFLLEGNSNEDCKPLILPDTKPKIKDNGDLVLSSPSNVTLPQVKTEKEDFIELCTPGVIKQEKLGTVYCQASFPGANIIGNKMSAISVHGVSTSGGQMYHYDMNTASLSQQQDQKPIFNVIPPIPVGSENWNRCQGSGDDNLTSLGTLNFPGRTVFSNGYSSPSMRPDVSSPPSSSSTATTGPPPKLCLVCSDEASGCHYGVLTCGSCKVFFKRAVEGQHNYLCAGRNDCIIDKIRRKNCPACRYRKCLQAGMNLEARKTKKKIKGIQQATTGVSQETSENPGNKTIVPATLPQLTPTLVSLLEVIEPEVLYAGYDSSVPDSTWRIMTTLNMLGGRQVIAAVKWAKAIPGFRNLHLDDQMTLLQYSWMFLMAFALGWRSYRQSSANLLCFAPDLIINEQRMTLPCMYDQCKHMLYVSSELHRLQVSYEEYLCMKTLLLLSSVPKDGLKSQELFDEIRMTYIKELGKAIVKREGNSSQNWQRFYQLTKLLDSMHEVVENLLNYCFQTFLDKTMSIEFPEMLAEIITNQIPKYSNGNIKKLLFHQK

Regarding `CCCCCCCCCCCCCCCCCCCC(=O)O`, the Potency entry in [1] and in assay [2] was “inactive” in each case.

`COc1cc2c(cc1O)C[C@H]1c3c(cc(OC)c(O)c3-2)CCN1C`: in [1], the Potency is 12.6 µM (active).

As to `CC[C@@H]1CN2CC[C@]3(C(=O)Nc4ccccc43)[C@@H]2C[C@@H]1/C(=C\OC)C(=O)OC`, the Potency entry in assay [1] is “inactive”.

For the molecule `O=S(=O)(O)O`, the Potency result in assay [2] is “inactive”.

As for `COC1=CC(=O)O[C@@H](/C=C/c2ccc3c(c2)OCO3)C1`, the Potency in [3] is > 92 µM (inactive); in assay [5], 2.51 µM (active); in [2], 14.1 µM (active). Further, the caspase-3 activation in assay [4] was -17.2% (inactive). Besides, the Potency entry in [6], in assay [7], in assay [8] and in assay [9] was “inactive” in each case. The activation is -3.44% (inactive) in [10] and -5.07% (inactive) in assay [11].

Regarding `Cc1ccc([N+](=O)[O-])cc1C`, the Potency in [3] is > 92 µM (inactive). Also, the activity change, negative = cytotoxicity in assay [12] is -7.46% (inactive). Also, the Potency result in assay [5], in assay [6], in [7], in assay [8], in [9] and in assay [13] was “inactive” in each case. Also, the Potency result in [14] and in [16] was “inactive” in each case. Further, in assay [15], the max response is -11.5%. In assay [17], the result was inactive.

For `C=C(C)C#N`, the results for the Potency in assay [3] and in [14] were > 92 µM (inactive) and 35.5 µM (active), respectively. Besides, the activity change, negative = cytotoxicity in [12] was -26.6% (inactive). Further, the caspase-3 activation in assay [4] is -1.66% (inactive). In addition, the Potency result in assay [5], in assay [6], in [13] and in assay [16] was “inactive” in each case. The max response in assay [15] was 5.57% and -6.47%. Moreover, the activation in [11] was -0.28% (inactive) and -1.48% (inactive). The outcome in assay [17] was inactive.

Regarding `COc1cc(OC)c(/C=C2/C(=O)Nc3ccccc32)c(OC)c1`, the Potency in [5] was 2.51 µM (active).
